Measurements as given in PubChem BioAssay (NCATS).
Records with an inconclusive call do not appear. A number with no mark means an inactive call. Active and inactive are the calls of the source. The call rests on the fitted dose curve; in most records, active means well fitted cell-killing curve with a large enough effect; inconclusive means small, poorly fitted or top-dose-only effect, or effect the other way; inactive means no such curve, though single readings can be large or run the other way.

Test: Quantitative High-Throughput drug screen in 47 multiple myeloma cell lines against the NCATS MIPE library collection: XG1_PLB cell viability assay (AID 1919866); further: nearly all actives have a fitted effect of over 35% in size
Conditions: CellTiter-Glo ATP, 48 h; series mostly up to 45.8 µM; viability: at the top concentration
Description: PI: Beverly A. Mock Ph.D.
Laboratory of Cancer Biology and Genetics,
Center for Cancer Research, National Cancer Institute,
National Institute of Health, Bethesda, Maryland
Drug resistance and disease progression are common in multiple myeloma (MM) patients, underscoring the need for new therapeutic combinations. […] We hypothesized that effective combinations would reduce MYC expression and enhance p16 activity. […] These preclinical data identify potentially useful drug combinations for evaluation in drug-resistant MM and reveal potential mechanisms of combined drug sensitivity.
Described herein is the primary MIPE qHTS used to cherrypick compounds. Validated compounds were then further tested for potential synergistic activiy.
[1] Peat TJ, Gaikwad SM, Dubois W, Gyabaah-Kessie N, Zhang S, Gorjifard S, Phyo Z, Andres M, Hughitt VK, Simpson RM, Miller MA, Girvin AT, Taylor A, Williams D, D'Antonio N, Zhang Y, Rajagopalan A, Flietner E, Wilson K, Zhang X, Shinn P, Klumpp-Thomas C, McKnight C, Itkin Z, Chen L, Kazandijian D, Zhang J, Michalowski AM, Simmons JK, Keats J, Thomas CJ, Mock BA. Drug combinations identified by high-throughput screening promote cell cycle transition and upregulate Smad pathways in myeloma. Cancer Lett. 2023 Aug 1;568:216284. doi: 10.1016/j.canlet.2023.216284. Epub 2023 Jun 24. PMID: 37356470; PMCID: PMC10408729.
SEQUENCE No. (e.g., 1, 2, 3, etc.); […] (e.g., Cells, Incubation, Reagent, etc.); VALUE and DESCRIPTION.
1; Cells; 5 uL; white, solid bottom 1536-well Greiner assay plate.
2; Compounds; 23 nL; Kalypsis pin tool (Wako USA) equipped with a 1536-well pin head to transfer to the assay plates.
3; Incubation; 48 hours; 37C incubation.
4; Reagent;5uL; CellTiter Glo (Promega).
5; Detector; 425V; Luminescence; Viewlux PerkinElmer.
NOTES (numbers refer to Sequence numbers above)
1. The cell-based screening methods employed in this study were like those previously published. Briefly, the corresponding myeloma cell lines were screened in 1,536-well plates with 500 cells, 5-uL per well for inhibition of cell viability (assessed by measuring ATP levels with CellTiterGlo).
2. NCATS MIPE 4.0 library of approved and investigational drugs were added using the Kalypsis pin tool. Wells treated with DMSO only for 100% viability and media only for 0% viability were used as controls.
3. The assay plates were covered and incubated for 48 hours in a 37C, 5% CO2 incubator with controlled humidity.
4. After 48 hours, CellTilter-GloTM luminescent substrate mix (Promega) reagent was added to the assay plate and plates we incubated for 5 min at room temperature.
5. Signal was measured as median relative luminescence units on a ViewLux (PerkinElmer) multiplate reader.
[1] Heske CM, Davis MI, Baumgart JT, Wilson K, Gormally MV, Chen L, Zhang X, Ceribelli M, Duveau DY, Guha R, Ferrer M, Arnaldez FI, Ji J, Tran HL, Zhang Y, Mendoza A, Helman LJ, Thomas CJ. Matrix Screen Identifies Synergistic Combination of PARP Inhibitors and Nicotinamide Phosphoribosyltransferase (NAMPT) Inhibitors in Ewing Sarcoma. Clin Cancer Res. 2017 Dec 1;23(23):7301-7311. doi: 10.1158/1078-0432.CCR-17-1121. Epub 2017 Sep 12. PMID: 28899971; PMCID: PMC6636827.
Potency means the concentration at half of the fitted maximal effect.

| SMILES | viability [%] | Potency |
| --- | --- | --- |
| CN1C(=O)COc2c(C(=O)NC3CN4CCC3CC4)cc(Cl)cc21 (stereo not given) | 113 | – |
| C[C@]12CC[C@H]3[C@@H](CC[C@@]45O[C@H]4C(O)=C(C#N)C[C@]35C)[C@H]1CC[C@H]2O | 105 | – |
| CN1C(=O)CCS(=O)(=O)C1c1ccc(Cl)cc1 (stereo not given) | – | 16.6 µM (active) |
| CC(C)c1cccc(C(C)C)c1O | 131 | – |
| CCC1(c2ccc(N)cc2)CCC(=O)NC1=O (stereo not given) | 112 | – |
| C[C@](O)(CS(=O)(=O)c1ccc(F)cc1)C(=O)Nc1ccc(C#N)c(C(F)(F)F)c1 | – | 0.418 µM (active) |
| O=C(O)CCCc1ccc(N(CCCl)CCCl)cc1 | – | 16.6 µM (active) |
| C[C@]12CC[C@@H]3c4ccc(OC(=O)N(CCCl)CCCl)cc4CC[C@H]3[C@@H]1CC[C@@H]2OP(=O)(O)O | 119 | – |
| O=P1(N(CCCl)CCCl)NCCCO1 (stereo not given) | – | 14.8 µM (active) |
| CC(C)C[C@H](CN)CC(=O)O | 121 | – |
